{"source": "PubChem BioAssay (EPA / NIEHS)", "key": {"[1]": {"biological_target": "human Colony Stimulating Factor 1 Receptor (CSF1R), CSF1R (gene 1436) (UniProt P07333)", "sequence (P07333 whole entry, looked up)": "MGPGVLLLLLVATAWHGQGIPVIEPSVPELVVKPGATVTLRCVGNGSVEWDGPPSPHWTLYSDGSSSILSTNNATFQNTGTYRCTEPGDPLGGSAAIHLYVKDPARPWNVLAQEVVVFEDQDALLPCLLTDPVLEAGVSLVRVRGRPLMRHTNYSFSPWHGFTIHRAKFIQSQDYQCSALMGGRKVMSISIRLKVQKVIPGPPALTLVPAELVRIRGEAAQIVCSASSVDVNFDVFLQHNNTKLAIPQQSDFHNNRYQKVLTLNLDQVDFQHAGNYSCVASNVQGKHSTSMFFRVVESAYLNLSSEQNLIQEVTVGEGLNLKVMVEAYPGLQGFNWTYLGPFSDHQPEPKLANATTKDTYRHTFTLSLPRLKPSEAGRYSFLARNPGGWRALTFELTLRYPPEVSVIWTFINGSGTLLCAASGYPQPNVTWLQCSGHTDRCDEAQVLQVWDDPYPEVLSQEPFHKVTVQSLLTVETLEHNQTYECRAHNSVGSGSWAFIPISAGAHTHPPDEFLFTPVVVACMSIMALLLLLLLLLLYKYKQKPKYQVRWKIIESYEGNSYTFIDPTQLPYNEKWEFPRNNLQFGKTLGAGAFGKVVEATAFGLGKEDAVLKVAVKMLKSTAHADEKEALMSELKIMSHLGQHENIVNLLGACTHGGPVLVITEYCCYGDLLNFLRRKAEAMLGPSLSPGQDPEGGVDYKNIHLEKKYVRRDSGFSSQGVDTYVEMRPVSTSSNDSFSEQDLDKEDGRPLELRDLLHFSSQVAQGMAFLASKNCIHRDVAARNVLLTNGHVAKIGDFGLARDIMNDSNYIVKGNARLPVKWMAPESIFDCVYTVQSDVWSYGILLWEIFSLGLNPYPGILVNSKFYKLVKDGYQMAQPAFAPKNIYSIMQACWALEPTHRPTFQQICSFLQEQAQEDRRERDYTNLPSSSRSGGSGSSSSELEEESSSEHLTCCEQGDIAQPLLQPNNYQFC", "assay": "NVS_ENZ_hCSF1R: NovaScreen (NVS) Enzymatic Assay for human Colony Stimulating Factor 1 Receptor (CSF1R) (AID 2283150)", "outline": "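Cell-free recombinant human CSF1R kinase with fluorescent substrate, product separated by electrophoretic mobility shift; read 1 h after dosing. Primary screen at 25 uM in duplicate, actives then in concentration-response up to 50 uM, relative to DMSO.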"}, "[2]": {"biological_target": "human FYN Proto-Oncogene, Src family Tyrosine Kinase (Fyn), FYN (gene 2534) (UniProt P06241)", "sequence (P06241 whole entry, looked up)": "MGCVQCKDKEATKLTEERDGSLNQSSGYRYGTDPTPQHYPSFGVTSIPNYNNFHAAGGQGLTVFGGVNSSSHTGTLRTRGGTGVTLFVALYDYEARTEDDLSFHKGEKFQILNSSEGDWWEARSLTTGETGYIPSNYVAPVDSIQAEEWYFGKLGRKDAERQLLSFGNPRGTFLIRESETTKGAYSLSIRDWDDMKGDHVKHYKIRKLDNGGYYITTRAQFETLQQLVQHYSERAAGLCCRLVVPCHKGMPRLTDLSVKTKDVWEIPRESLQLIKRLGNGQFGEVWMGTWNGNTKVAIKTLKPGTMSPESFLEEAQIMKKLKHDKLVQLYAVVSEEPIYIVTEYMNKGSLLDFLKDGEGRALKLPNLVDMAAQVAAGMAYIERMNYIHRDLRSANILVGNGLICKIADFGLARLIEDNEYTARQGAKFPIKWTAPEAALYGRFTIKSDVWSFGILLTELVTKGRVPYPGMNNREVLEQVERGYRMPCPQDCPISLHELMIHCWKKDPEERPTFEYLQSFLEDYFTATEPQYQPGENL", "assay": "NVS_ENZ_hFyn: NovaScreen (NVS) Enzymatic Assay for human FYN Proto-Oncogene, Src family Tyrosine Kinase (Fyn) (AID 2283161)", "outline": "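Recombinant enzyme with fluorescent substrate, product separated by electrophoretic mobility shift; read 1 h after dosing. Duplicate 25 uM single-point screen, actives retested in concentration series; loss of signal vs DMSO.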"}, "[3]": {"biological_target": "human Insulin Receptor (InsR), INSR (gene 3643) (UniProt P06213)", "sequence (P06213 whole entry, looked up)": "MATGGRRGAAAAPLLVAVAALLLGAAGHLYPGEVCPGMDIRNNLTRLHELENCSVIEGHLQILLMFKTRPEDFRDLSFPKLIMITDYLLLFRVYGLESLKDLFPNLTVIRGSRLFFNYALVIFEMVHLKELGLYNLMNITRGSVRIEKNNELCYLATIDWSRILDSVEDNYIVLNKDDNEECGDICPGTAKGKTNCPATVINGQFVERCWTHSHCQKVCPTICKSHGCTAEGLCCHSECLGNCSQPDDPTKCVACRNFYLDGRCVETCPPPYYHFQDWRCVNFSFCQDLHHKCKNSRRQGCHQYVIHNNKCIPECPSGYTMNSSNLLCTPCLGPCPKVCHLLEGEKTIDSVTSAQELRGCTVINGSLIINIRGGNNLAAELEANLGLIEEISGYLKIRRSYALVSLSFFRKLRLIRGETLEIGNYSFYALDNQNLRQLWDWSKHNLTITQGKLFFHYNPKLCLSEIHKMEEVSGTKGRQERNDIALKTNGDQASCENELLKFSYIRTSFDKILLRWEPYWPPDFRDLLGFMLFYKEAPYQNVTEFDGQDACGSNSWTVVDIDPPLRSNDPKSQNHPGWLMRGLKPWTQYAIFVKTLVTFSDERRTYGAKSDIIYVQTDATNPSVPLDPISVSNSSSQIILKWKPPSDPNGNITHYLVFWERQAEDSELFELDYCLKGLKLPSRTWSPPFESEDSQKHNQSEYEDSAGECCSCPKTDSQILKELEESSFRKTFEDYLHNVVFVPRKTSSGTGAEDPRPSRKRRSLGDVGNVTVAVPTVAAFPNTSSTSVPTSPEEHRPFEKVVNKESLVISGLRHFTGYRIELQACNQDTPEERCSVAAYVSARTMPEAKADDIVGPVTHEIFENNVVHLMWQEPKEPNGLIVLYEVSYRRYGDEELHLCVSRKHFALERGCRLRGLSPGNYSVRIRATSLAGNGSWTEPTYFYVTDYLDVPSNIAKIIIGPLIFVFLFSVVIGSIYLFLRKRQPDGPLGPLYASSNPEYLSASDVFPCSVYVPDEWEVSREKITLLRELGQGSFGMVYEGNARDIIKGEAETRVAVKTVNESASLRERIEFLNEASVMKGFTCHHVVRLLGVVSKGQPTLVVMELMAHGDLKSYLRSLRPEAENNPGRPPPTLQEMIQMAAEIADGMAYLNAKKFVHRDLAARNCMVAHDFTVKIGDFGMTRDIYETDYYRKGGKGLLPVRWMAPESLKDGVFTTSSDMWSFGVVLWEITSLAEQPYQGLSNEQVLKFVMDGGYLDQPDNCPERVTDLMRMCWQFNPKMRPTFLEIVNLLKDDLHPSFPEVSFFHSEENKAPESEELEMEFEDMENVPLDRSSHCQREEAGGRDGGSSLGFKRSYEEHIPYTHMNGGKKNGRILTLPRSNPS", "assay": "NVS_ENZ_hInsR: NovaScreen (NVS) Enzymatic Assay for human Insulin Receptor (InsR) (AID 2283168)", "method": "NVS_ENZ_hInsR is a biochemical, single-readout assay that uses extracted gene-proteins in a cell-free assay. Measurements were taken 1 hour after chemical dosing in a 384-well plate.NVS_ENZ_hInsR is one of one assay component(s) measured or calculated from the NVS_ENZ_hInsR assay. It is designed to make measurements of enzyme activity, a form of enzyme reporter, as detected with fluorescence intensity signals by Fluorescence and electrophoretic mobility shift technology.Data from the assay component NVS_ENZ_hInsR was analyzed into 1 assay endpoint. This assay endpoint, NVS_ENZ_hInsR, was analyzed in the positive analysis fitting direction relative to DMSO as the negative control and baseline of activity. Using a type of enzyme reporter, loss-of-signal activity can be used to understand changes in the enzymatic activity as they relate to the gene INSR. Furthermore, this assay endpoint can be referred to as a primary readout, because this assay has produced multiple assay endpoints where this one serves a enzymatic activity function. To generalize the intended target to other relatable targets, this assay endpoint is annotated to the kinase intended target family, where the subfamily is receptor tyrosine kinase. […]"}, "[4]": {"biological_target": "human Janus Kinase 2 (Jak2), JAK2 (gene 3717) (UniProt O60674)", "sequence (O60674 whole entry, looked up)": "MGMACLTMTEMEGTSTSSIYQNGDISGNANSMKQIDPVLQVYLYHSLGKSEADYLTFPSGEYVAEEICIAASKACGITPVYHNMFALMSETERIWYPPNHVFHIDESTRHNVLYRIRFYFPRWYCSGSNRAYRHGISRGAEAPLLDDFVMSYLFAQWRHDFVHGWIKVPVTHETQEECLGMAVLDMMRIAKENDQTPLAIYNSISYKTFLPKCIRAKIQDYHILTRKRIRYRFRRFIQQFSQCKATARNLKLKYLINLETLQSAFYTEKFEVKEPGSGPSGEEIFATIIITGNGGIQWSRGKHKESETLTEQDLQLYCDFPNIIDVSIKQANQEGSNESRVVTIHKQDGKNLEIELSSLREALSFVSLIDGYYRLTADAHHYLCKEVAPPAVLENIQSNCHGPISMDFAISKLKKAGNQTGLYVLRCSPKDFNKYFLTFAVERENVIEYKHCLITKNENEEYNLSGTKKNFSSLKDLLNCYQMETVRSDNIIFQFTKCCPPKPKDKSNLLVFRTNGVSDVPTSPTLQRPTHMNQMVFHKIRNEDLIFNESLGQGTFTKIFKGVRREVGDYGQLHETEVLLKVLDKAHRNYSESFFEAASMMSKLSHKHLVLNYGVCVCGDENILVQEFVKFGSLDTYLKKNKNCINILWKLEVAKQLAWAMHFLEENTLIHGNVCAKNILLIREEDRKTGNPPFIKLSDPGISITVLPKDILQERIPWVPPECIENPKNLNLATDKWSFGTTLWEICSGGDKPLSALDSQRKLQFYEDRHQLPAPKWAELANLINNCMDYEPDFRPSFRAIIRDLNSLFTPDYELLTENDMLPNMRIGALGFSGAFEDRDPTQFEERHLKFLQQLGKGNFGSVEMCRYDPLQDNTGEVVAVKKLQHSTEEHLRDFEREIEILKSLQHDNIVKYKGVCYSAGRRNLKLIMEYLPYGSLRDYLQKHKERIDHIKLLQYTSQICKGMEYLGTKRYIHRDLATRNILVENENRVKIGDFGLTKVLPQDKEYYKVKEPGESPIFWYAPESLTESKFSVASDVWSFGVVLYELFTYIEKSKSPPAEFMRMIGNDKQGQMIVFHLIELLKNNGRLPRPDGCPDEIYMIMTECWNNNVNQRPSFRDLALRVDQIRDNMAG", "assay": "NVS_ENZ_hJak2: NovaScreen (NVS) Enzymatic Assay for human Janus Kinase 2 (Jak2) (AID 2283169)", "outline": "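Cell-free recombinant human JAK2 enzyme activity assay, fluorescence/electrophoretic mobility shift read 1 h after dosing. Screened in duplicate at 25 uM, then concentration-response up to 50 uM; activity as signal loss relative to DMSO.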"}, "[5]": {"biological_target": "human Elastase, ELANE (gene 1991) (UniProt P08246)", "sequence (P08246 whole entry, looked up)": "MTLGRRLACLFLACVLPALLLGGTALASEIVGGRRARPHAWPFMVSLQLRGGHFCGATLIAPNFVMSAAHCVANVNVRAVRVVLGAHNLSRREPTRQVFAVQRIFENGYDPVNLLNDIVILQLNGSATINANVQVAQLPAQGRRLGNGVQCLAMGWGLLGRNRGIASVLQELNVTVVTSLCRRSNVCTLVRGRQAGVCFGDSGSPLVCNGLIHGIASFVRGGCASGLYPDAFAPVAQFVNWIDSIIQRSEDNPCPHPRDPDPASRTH", "assay": "NVS_ENZ_hElastase: NovaScreen (NVS) Enzymatic Assay for human Elastase (AID 2283153)", "outline": "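Cell-free elastase from human neutrophils, 1.5 h after dosing, activity read by absorbance. Primary screen in duplicate at 25 uM; hits (e.g., 30% inhibition) rerun in singleton concentration-response up to 50 uM, fitted versus DMSO.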"}, "[6]": {"biological_target": "Histone deacetylase 3 (Homo sapiens) (UniProt O15379)", "assay": "NVS_ENZ_hHDAC3: NovaScreen (NVS) Enzymatic Assay for human Histone Deacetylase 3 (HDAC3) (AID 2283163)", "outline": "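Recombinant human HDAC3 with fluorescent substrate, 1 h after dosing; product separated from substrate by electrophoretic mobility shift and read by fluorescence. Primary screen at 25 uM in duplicate; actives (e.g. ≥30% inhibition) retested in concentration-response up to 50 uM.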"}, "[7]": {"biological_target": "Glycogen synthase kinase-3 beta (Homo sapiens) (UniProt P49841)", "sequence (P49841 whole entry, looked up)": "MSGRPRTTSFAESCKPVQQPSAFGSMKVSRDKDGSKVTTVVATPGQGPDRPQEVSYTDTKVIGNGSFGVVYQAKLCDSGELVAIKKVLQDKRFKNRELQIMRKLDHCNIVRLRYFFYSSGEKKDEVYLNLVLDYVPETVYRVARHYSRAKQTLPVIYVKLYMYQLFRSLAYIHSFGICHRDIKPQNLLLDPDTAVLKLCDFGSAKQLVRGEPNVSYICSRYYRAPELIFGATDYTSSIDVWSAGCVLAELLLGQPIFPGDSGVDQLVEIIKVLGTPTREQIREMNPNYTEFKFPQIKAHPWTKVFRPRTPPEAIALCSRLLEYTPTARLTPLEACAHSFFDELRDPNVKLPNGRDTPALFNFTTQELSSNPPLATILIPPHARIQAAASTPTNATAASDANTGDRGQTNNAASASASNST", "assay": "NVS_ENZ_hGSK3b: NovaScreen (NVS) Enzymatic Assay for human Glycogen Synthase Kinase-3 beta (GSK3b) (AID 2283165)", "outline": "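Recombinant enzyme with specific fluorescent substrate, 1 h, product separated by electrophoretic mobility shift. Primary duplicate screen at 25 uM; actives (e.g. 30% inhibition) followed in singleton concentration-response to 50 uM. Signal loss fitted versus DMSO.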"}}, "note": "Inconclusive results are not listed. Calls of active or inactive are those of the source. The calls were made as follows: active = hit-call score of the fitted dose curve at least 0.9, where 1 is the maximum; inconclusive = response in the unintended direction; inactive = score below 0.9.", "data": [{"smiles": "CC/C(=C(\\c1ccccc1)c1ccc(OCCN(C)C)cc1)c1ccccc1", "values": [{"measurement": "outcome", "setting": "[1]", "result": "inactive"}, {"measurement": "AC50", "setting": "[2]", "result": "22.9 µM (active)"}, {"measurement": "outcome", "setting": "[3]", "result": "inactive"}, {"measurement": "AC50", "setting": "[4]", "result": "11.1 µM (active)"}]}, {"smiles": "O=C(c1ccc(OCCN2CCCCC2)cc1)c1c(-c2ccc(O)cc2)sc2cc(O)ccc12", "values": [{"measurement": "AC50", "setting": "[5]", "result": "21 µM (active)"}, {"measurement": "AC50", "setting": "[2]", "result": "35.6 µM (active)"}, {"measurement": "AC50", "setting": "[4]", "result": "25 µM (active)"}]}, {"smiles": "C[C@]12CC[C@@H]3c4ccc(O)cc4CC[C@H]3[C@@H]1CC[C@@H]2O", "values": [{"measurement": "outcome", "setting": "[6]", "result": "inactive"}]}, {"smiles": "C=C(C)C(N)=O", "values": [{"measurement": "outcome", "setting": "[7]", "result": "inactive"}]}]}
